# Results reported in PubChem BioAssay (NCI).
# This is part of a sample that, as a whole, favours compounds with a hit. Of some 79,000 tested, about 15% had one in any assay. Unmarked numbers belong to inactive results. Calls of active or inactive are those of the source. Rule as the data show it: active = growth inhibition above about 70%; inactive = the rest.
# Assays:
# [1] = NCI Yeast Anticancer Drug Screen. Data for the rad50 strain (AID 155);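 also: 0% = growth of vehicle-only cultures of the same strain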; details: S. cerevisiae rad50 strain growth inhibition, active compounds read high
# Summary of the method: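 Compounds were tested on a yeast strain with an engineered DNA damage repair alteration; the reported value is growth inhibition normalised to vehicle treatment.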
# [2] = NCI Yeast Anticancer Drug Screen. Data for the mec2-1 strain (AID 157); details: S. cerevisiae mec2-1 strain, active compounds read high
# Summary of the method: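 Test agents were screened against the mec2-1 yeast strain, with defined DNA repair or cell cycle alteration. Growth was scored as inhibition against vehicle-only controls.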
# [3] = NCI Yeast Anticancer Drug Screen. Data for the sgs1 mgt1 strain (AID 161);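 also: 0% = growth of cultures given vehicle only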; details: S. cerevisiae sgs1 mgt1 strain, active compounds read high
# Summary of the method: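 Read-out: growth inhibition vs vehicle controls. Cells: mutant yeast strain deficient in DNA damage repair.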
# [4] = NCI Yeast Anticancer Drug Screen. Data for the cln2 rad14 strain (AID 165);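 also: 0% = growth equal to vehicle treated cultures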; details: S. cerevisiae cln2 rad14 strain, active compounds read high
# Summary of the method: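 Growth of compound-exposed yeast (cln2 rad14 genotype) measured and expressed as inhibition relative to vehicle.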
# [5] = NCI Yeast Anticancer Drug Screen. Data for the bub3 strain (AID 167); details: S. cerevisiae bub3 mutant strain, active compounds read high
# Summary of the method: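 Growth of a checkpoint-deficient yeast mutant is measured after compound exposure. Values represent inhibition relative to vehicle.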
# [6] = NCI Yeast Anticancer Drug Screen. Data for the mlh1 rad18 strain (AID 175); details: S. cerevisiae mlh1 rad18 strain growth inhibition, active compounds read high
# Summary of the method: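 In this whole-cell yeast screen, a strain with altered DNA damage repair is challenged with compound, and its growth is measured against matched vehicle-treated controls.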
# [7] = at 5.0 µM (retest, dose inferred, filed as 0.5)
# [8] = at 50.0 µM (retest, dose inferred, filed as 5.0)
SMILES,"growth inhibition [1, 7] [%]","growth inhibition [1, 8]",growth inhibition ([1]; at 50.0 µM),"growth inhibition [2, 7] [%]","growth inhibition [2, 8]",growth inhibition ([2]; at 50.0 µM),"growth inhibition [3, 7] [%]","growth inhibition [3, 8]",growth inhibition ([3]; at 50.0 µM),"growth inhibition [4, 7] [%]","growth inhibition [4, 8]",growth inhibition ([4]; at 50.0 µM) [%],"growth inhibition [5, 7]","growth inhibition [5, 8]",growth inhibition ([5]; at 50.0 µM),"growth inhibition [6, 7] [%]","growth inhibition [6, 8]",growth inhibition ([6]; at 50.0 µM)
O=C(Cc1nc2ccc(Cl)cc2nc1CC(=O)c1ccccc1)c1ccccc1,10,96% (active),95.2% (active),2,93% (active),85.5% (active),-2,94% (active),61.7%,-5,92% (active),67.3,-1%,97% (active),77.5% (active),7,96% (active),96.3% (active)
CCc1cc2c(c3c1C(=O)CC3)C(C)(C)CCC2,1,96% (active),11%,2,96% (active),34.6%,1,97% (active),6.4%,2,97% (active),13.8,12%,97% (active),48.5%,-6,97% (active),5%
COc1ccc(/C=N/n2c(C)nc3c(sc(=S)n3-c3ccccc3)c2=O)cc1,3,-12%,13.6%,-3,-6%,46.8%,3,23%,11.4%,-15,4%,8.15,12%,29%,47.4%,22,-12%,10.8%
Clc1ccccc1/C=C/c1ccccn1,-8,4%,41.2%,-6,-16%,30.7%,-8,1%,74.7% (active),-9,-16%,16.2,-3%,30%,67.5%,-7,-6%,71.8% (active)
N#Cc1ccccc1NC1OCC(O)C(O)C1O (configuration not stated),-149,-139%,0.45%,-45,-45%,-3.35%,-61,-79%,10.6%,-58,-53%,16.1,-67%,-74%,7.2%,-145,-105%,-3.35%
Nc1ncc2ccccc2c1-c1ccc(NC(=O)CCCl)cc1,-1,36%,70% (active),-3,40%,14.8%,-2,39%,31.6%,-1,23%,-4.85,6%,59%,21.6%,-2,55%,45%
O=C(O)CC(NC(=O)CP(=O)(O)O)C(=O)O.[NH-]C1CCCCC1[NH-].[Pt+2] (configuration not stated),30,24%,-2.95%,2,3%,-27.1%,26,11%,-27.9%,22,16%,20.8,18%,23%,-12.2%,18,2%,-23.1%
COc1cccc(/C=C2\CCCc3ccccc3C2=O)c1,1,20%,52.4%,7,45%,22.3%,14,67%,80.3% (active),-7,6%,26.6,72% (active),87% (active),74.4% (active),10,60%,63.6%
Clc1cc(Cl)c2cc3cccc[n+]3cc2c1Cl,0,19%,90.2% (active),-11,33%,93.5% (active),2,-18%,79.2% (active),4,31%,54.2,-12%,49%,87.8% (active),-14,55%,96.1% (active)
